Source: PubChem BioAssay (NCI)
The panel holds about 83,000 compounds, 20% with a hit somewhere; the sample as a whole holds those more often.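 Values shown are percent growth following 48 h exposure of cells in 96-well plates to a single concentration of compound; below 10 was considered active.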 Calls of active or inactive are those of the source.

Columns and labels:
Experiment in all cases: NCI-60 one-dose screen, 48 h (100 = growth as untreated, 0 = no growth, -100 = all killed)
Details in all cases: 10 µM unless noted
T-47D breast = system: T-47D breast
BT-549 breast = system: BT-549 breast
MDA-MB-435 melanoma = system: MDA-MB-435 melanoma
SW-620 colon = system: SW-620 colon
MCF7 breast = system: MCF7 breast
HCT-116 colon = system: HCT-116 colon
HCC-2998 colon = system: HCC-2998 colon
KM12 colon = system: KM12 colon

Measured: growth

COc1ccc(/C=C/C(=O)c2cc(OC)c(OC)c(OC)c2)cc1OCc1cn(Cc2ccc(F)cc2)nn1
inactive: T-47D breast 50.4% | BT-549 breast 25.7% | SW-620 colon 15.4% | MCF7 breast 13% | HCT-116 colon 15% | HCC-2998 colon 101%
active: MDA-MB-435 melanoma 5.55% | KM12 colon 6.55%

COc1ccc(-c2nc3sccn3c2-c2ccnc(NCCCNS(=O)(=O)c3ccc(F)cc3)n2)cc1
active: T-47D breast -12.7% | HCT-116 colon 8.56% | KM12 colon 9.82%
inactive: BT-549 breast 10% | MDA-MB-435 melanoma 14.1% | SW-620 colon 23.2% | MCF7 breast 11.6% | HCC-2998 colon 52%

Nc1c(C(=O)c2ccc(F)cc2)sc2nc3c(cc12)CCCC3
inactive: T-47D breast 79.9% | BT-549 breast 90.7% | MDA-MB-435 melanoma 22.5% | SW-620 colon 81% | MCF7 breast 80.4% | HCT-116 colon 72.2% | HCC-2998 colon 76.7% | KM12 colon 66.2%

O=C1NC(Cc2c[nH]c3ccccc23)C(=O)N1Cc1ccc(Cl)cc1 (stereo unspecified)
inactive: T-47D breast 94.3% | BT-549 breast 96.3% | MDA-MB-435 melanoma 92.2% | SW-620 colon 98.4% | MCF7 breast 98% | HCT-116 colon 93.4% | HCC-2998 colon 131% | KM12 colon 99.3%

CN(C)C1CCC(NC2=CC(=O)C=CC2=O)CC1 (stereo unspecified)
active: HCT-116 colon 5.98%
inactive: T-47D breast 110% | BT-549 breast 114% | MDA-MB-435 melanoma 114% | SW-620 colon 117% | MCF7 breast 97.9% | HCC-2998 colon 126% | KM12 colon 108%

CCOC(=O)[C@H](CSSc1ncnc2cc[nH]c12)NC(=O)[C@@H](C)c1ccc2cc(OC)ccc2c1
active: MCF7 breast 8.81%
inactive: T-47D breast 23.3% | BT-549 breast 46.3% | MDA-MB-435 melanoma 24.4% | SW-620 colon 19.3% | HCT-116 colon 11.1% | HCC-2998 colon 25.4% | KM12 colon 23.5%

COC(=O)CCCCCN=Cc1c(O)c(O)c(C(C)C)c2cc(C)c(-c3c(C)cc4c(C(C)C)c(O)c(O)c(C=NCCCCCC(=O)OC)c4c3O)c(O)c12
active: HCT-116 colon 9.82%
inactive: T-47D breast 11.8% | BT-549 breast 35.1% | MDA-MB-435 melanoma 21.1% | SW-620 colon 20.2% | MCF7 breast 12.9% | HCC-2998 colon 30.2% | KM12 colon 19.7%

C#CCC1(c2ccc(F)c(F)c2)NS(=O)(=O)c2ccccc21 (stereo unspecified)
inactive: T-47D breast 85.4% | BT-549 breast 110% | MDA-MB-435 melanoma 107% | SW-620 colon 108% | MCF7 breast 94.1% | HCT-116 colon 95.5% | HCC-2998 colon 102% | KM12 colon 102%

COC(=O)CCCCN=Cc1c(O)c(O)c(C(C)C)c2cc(C)c(-c3c(C)cc4c(C(C)C)c(O)c(O)c(C=NCCCCC(=O)OC)c4c3O)c(O)c12
active: MCF7 breast 9.71%
inactive: T-47D breast 24.9% | BT-549 breast 28.2% | MDA-MB-435 melanoma 25.7% | SW-620 colon 17% | HCT-116 colon 14.9% | HCC-2998 colon 29.7% | KM12 colon 16.1%

Cc1ccccc1C(=O)c1ccccc1C(=O)O
inactive: T-47D breast 107% | BT-549 breast 106% | MDA-MB-435 melanoma 105% | SW-620 colon 102% | MCF7 breast 100% | HCT-116 colon 103% | HCC-2998 colon 105% | KM12 colon 107%

O=C(CNc1ccc(Cl)cc1)Nc1ccc(-c2nc3ccccc3s2)cc1
active: T-47D breast 4.58% | HCC-2998 colon -16.2%
inactive: BT-549 breast 16.7% | MDA-MB-435 melanoma 62.8% | SW-620 colon 22.6% | MCF7 breast 11.5% | HCT-116 colon 23.3% | KM12 colon 80.7%

COc1cc(OC)cc(-c2n[nH]nc2-c2ccc3c(c2)OCO3)c1
active: MDA-MB-435 melanoma -82.8%
inactive: T-47D breast 55.4% | BT-549 breast 51.2% | SW-620 colon 30.8% | MCF7 breast 24.3% | HCT-116 colon 15.7% | HCC-2998 colon 31.9% | KM12 colon 25.1%

CC(=O)Nc1nc(C(=O)N2N=C(C)/C(=C/c3ccccc3)C2=O)cs1
inactive: T-47D breast 98.6% | BT-549 breast 107% | MDA-MB-435 melanoma 106% | SW-620 colon 107% | MCF7 breast 95.9% | HCT-116 colon 98.3% | HCC-2998 colon 104% | KM12 colon 102%

NC(=O)c1c(NC(=O)c2ccc(OCC3CCCO3)cc2)sc2c1CCCC2 (stereo unspecified)
inactive: T-47D breast 80.5% | BT-549 breast 101% | MDA-MB-435 melanoma 95.8% | SW-620 colon 110% | MCF7 breast 101% | HCT-116 colon 90% | HCC-2998 colon 113% | KM12 colon 66.9%

COc1cc(NS(C)(=O)=O)ccc1Nc1c2ccc([N+](=O)[O-])cc2nc2c(C)cccc12
inactive: BT-549 breast 27% | MDA-MB-435 melanoma 27.2% | SW-620 colon 18.8% | MCF7 breast 15.6% | HCT-116 colon 22.9%
active: T-47D breast 1.78% | HCC-2998 colon -1.86% | KM12 colon -29.1%

O=S=Nc1ccc([N+](=O)[O-])cc1
inactive: T-47D breast 76.2% | BT-549 breast 91.8% | MDA-MB-435 melanoma 95.5% | SW-620 colon 93.4% | MCF7 breast 95.7% | HCT-116 colon 94% | HCC-2998 colon 93.5% | KM12 colon 81.6%

COc1cc2nc(SCc3cc(OC)c(OC)c(OC)c3)n(Cc3ccccc3)c(=O)c2cc1OC
active: MDA-MB-435 melanoma -20.3%
inactive: T-47D breast 35.9% | BT-549 breast 16.8% | SW-620 colon 33.5% | MCF7 breast 10.1% | HCT-116 colon 14.7% | HCC-2998 colon 40.9% | KM12 colon 15.4%

Oc1ccc(Cl)cc1-c1cc(-c2ccc(Cl)cc2)n[nH]1
inactive: T-47D breast 30.9% | BT-549 breast 84% | MDA-MB-435 melanoma 84.9% | SW-620 colon 81% | HCT-116 colon 43.8% | HCC-2998 colon 22% | KM12 colon 29.6%
active: MCF7 breast 3.03%

Cc1cccc2cc(/C=C/C(=O)/C=C/c3ccc(Cl)cc3)c(=O)[nH]c12
inactive: T-47D breast 41.6%
active: BT-549 breast 7.28% | MDA-MB-435 melanoma -32.7% | SW-620 colon 8.48% | MCF7 breast 9.87% | HCT-116 colon -52.7% | HCC-2998 colon -4.78% | KM12 colon 8.42%

CCCCCCCCCCCCNC(=S)N/N=C/c1ccc(Cl)c(Cl)c1
inactive: T-47D breast 94.9% | BT-549 breast 120% | MDA-MB-435 melanoma 98.8% | SW-620 colon 110% | MCF7 breast 102% | HCT-116 colon 102% | HCC-2998 colon 106% | KM12 colon 102%

O=C1CCCCN1CCCCC#Cc1ccccc1C#Cc1ccc([N+](=O)[O-])cc1
inactive: T-47D breast 49.4% | BT-549 breast 65.9% | MDA-MB-435 melanoma 45.5% | SW-620 colon 27.3% | MCF7 breast 49.6% | HCT-116 colon 23.1% | HCC-2998 colon 67.2% | KM12 colon 27.2%

COc1cc2c(cc1OC)C1(C)N(CC2)C(=O)OC1(C)C (stereo unspecified)
inactive: T-47D breast 98.4% | BT-549 breast 115% | MDA-MB-435 melanoma 113% | SW-620 colon 103% | MCF7 breast 91.3% | HCT-116 colon 104% | HCC-2998 colon 102% | KM12 colon 112%

Cc1ccc(Nc2ncnc3c2sc2ncccc23)cc1
inactive: T-47D breast 95.9% | BT-549 breast 111% | MDA-MB-435 melanoma 108% | SW-620 colon 99.8% | MCF7 breast 92.8% | HCT-116 colon 106% | HCC-2998 colon 103% | KM12 colon 105%

CC(C)C[C@H](NC(=O)Cn1ccc(NCc2ccccc2)cc1=O)B(O)O
active: T-47D breast -14.6% | BT-549 breast 3.58% | MDA-MB-435 melanoma -62.2% | SW-620 colon 4.73% | HCT-116 colon -47.7% | HCC-2998 colon 0.885%
inactive: MCF7 breast 28.9% | KM12 colon 24.7%

O=C1Nc2cc(Cl)ccc2/C1=C/c1ccc(N2CCOCC2)s1
inactive: T-47D breast 84% | BT-549 breast 109% | MDA-MB-435 melanoma 102% | SW-620 colon 102% | MCF7 breast 86.7% | HCT-116 colon 96.6% | HCC-2998 colon 114% | KM12 colon 105%

CCSc1nnc(Nc2ccc(C(C)C)cc2)s1
inactive: T-47D breast 78.7% | BT-549 breast 103% | MDA-MB-435 melanoma 86.7% | SW-620 colon 84.1% | MCF7 breast 95.2% | HCT-116 colon 72.3% | HCC-2998 colon 92.7% | KM12 colon 83.9%

COc1cc2c3c(c(=O)oc2cc1OS(=O)(=O)c1ccc(C(F)(F)F)cc1)CCCCC3
inactive: T-47D breast 80.9% | BT-549 breast 75.4% | MDA-MB-435 melanoma 91.6% | SW-620 colon 102% | MCF7 breast 89.6% | HCT-116 colon 66.6% | HCC-2998 colon 97.6% | KM12 colon 92.1%

NS(=O)(=O)c1ccc(CN2C(=O)c3cccc4cccc(c34)C2=O)cc1
inactive: T-47D breast 78.1% | BT-549 breast 96.2% | MDA-MB-435 melanoma 114% | SW-620 colon 104% | MCF7 breast 93.9% | HCT-116 colon 92.7% | HCC-2998 colon 107% | KM12 colon 99.1%

CC(=O)N1Cc2ccccc2C(C)Cc2cc(Cl)ccc21 (stereo unspecified)
inactive: T-47D breast 100% | BT-549 breast 115% | MDA-MB-435 melanoma 106% | SW-620 colon 106% | MCF7 breast 102% | HCT-116 colon 105% | HCC-2998 colon 100% | KM12 colon 103%

O=C(c1c[nH]c2ccccc12)C(Sc1nc2ccccc2c(=O)[nH]1)c1ccccc1 (stereo unspecified)
inactive: T-47D breast 81% | BT-549 breast 87.2% | MDA-MB-435 melanoma 115% | SW-620 colon 110% | MCF7 breast 101% | HCT-116 colon 95.1% | HCC-2998 colon 112% | KM12 colon 106%

COc1ccc(/C=N/NC(=O)Cn2c(Cc3cccc4ccccc34)nc3ccccc32)cc1
inactive: T-47D breast 85.8% | BT-549 breast 107% | MDA-MB-435 melanoma 103% | SW-620 colon 109% | MCF7 breast 92.4% | HCT-116 colon 100% | HCC-2998 colon 107% | KM12 colon 98%

NC(CC(N)C(=O)O)C(=O)O (stereo unspecified)
inactive: T-47D breast 92.9% | BT-549 breast 105% | MDA-MB-435 melanoma 103% | SW-620 colon 104% | MCF7 breast 98.7% | HCT-116 colon 102% | HCC-2998 colon 99.3% | KM12 colon 113%
